From paper PMC7862700, “An all-to-all approach to the identification of sequence-specific readers for epigenetic DNA modifications on cytosine” come the findings set out here.

Assay in all cases: DAPPL (digital affinity profiling via proximity ligation, sequencing); 10 mM Tris-HCl pH 7.5, 50 mM NaCl, 1 mM DTT, 4% glycerol, room temperature, 30 min; GST-TFs on glutathione beads, 16-mer random dsDNA library, 0.1% formaldehyde crosslink after washing; high values mean tight binding
The target of one assay is T1, FEV (Homo sapiens, UniProt Q99581 1-238).
T1 sequence: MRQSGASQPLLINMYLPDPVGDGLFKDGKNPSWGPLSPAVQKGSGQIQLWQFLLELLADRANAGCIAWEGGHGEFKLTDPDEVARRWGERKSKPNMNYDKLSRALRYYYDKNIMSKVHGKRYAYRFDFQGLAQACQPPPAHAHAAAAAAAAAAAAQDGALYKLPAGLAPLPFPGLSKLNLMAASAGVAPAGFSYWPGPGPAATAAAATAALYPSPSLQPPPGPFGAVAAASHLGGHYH
To be noted: protein: recombinant; tags: N-terminal GST; dsDNA, one strand shown. The gist of the method:
(§1)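 Human transcription factors fused to GST were expressed in yeast, captured on glutathione beads, given DNA barcodes and pooled with a GST-only negative control. Pools were incubated with 200 nmole of a 16-mer random double-stranded DNA library in Tris/NaCl/DTT/glycerol buffer at room temperature for 30 min. They were then washed, crosslinked with 0.1% formaldehyde, proximity-ligated (BsaI/T4 ligase, 1 h, 37 °C), PCR-amplified and sequenced on an Illumina NextSeq500. Binding signal is each 6-mer's read frequency for a factor divided by its frequency for the GST control.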

For another assay, the target named is ETV5 (Homo sapiens, UniProt P41161 1-510). As to conditions: protein: recombinant; tags: N-terminal GST; dsDNA, one strand shown. The method, boiled down: as §1
The next assay addresses HSF1 (Homo sapiens, UniProt Q00613 1-529). As to conditions: protein: recombinant; tags: N-terminal GST; chain copies: 3; dsDNA, one strand shown. The method, boiled down: as §1
For another assay, the target named is T2, SPIC (Homo sapiens, UniProt Q8N5J4 1-248).
T2 sequence: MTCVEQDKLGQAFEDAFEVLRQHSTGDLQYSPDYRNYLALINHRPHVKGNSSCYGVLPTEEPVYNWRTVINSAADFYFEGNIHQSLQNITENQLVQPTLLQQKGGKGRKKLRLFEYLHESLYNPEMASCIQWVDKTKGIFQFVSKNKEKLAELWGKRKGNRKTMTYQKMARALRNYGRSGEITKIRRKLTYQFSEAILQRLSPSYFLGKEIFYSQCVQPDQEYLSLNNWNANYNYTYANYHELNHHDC
To be noted: protein: recombinant; tags: N-terminal GST; dsDNA, one strand shown. The method, boiled down: as §1

In a further assay the target is ELF4 (Homo sapiens, UniProt Q99607 1-663). As to conditions: protein: recombinant; tags: N-terminal GST; dsDNA, one strand shown. The gist of the method:
as §1

Another assay addresses T3, ELK4 (Homo sapiens, UniProt P28324-2 1-405).
T3 sequence: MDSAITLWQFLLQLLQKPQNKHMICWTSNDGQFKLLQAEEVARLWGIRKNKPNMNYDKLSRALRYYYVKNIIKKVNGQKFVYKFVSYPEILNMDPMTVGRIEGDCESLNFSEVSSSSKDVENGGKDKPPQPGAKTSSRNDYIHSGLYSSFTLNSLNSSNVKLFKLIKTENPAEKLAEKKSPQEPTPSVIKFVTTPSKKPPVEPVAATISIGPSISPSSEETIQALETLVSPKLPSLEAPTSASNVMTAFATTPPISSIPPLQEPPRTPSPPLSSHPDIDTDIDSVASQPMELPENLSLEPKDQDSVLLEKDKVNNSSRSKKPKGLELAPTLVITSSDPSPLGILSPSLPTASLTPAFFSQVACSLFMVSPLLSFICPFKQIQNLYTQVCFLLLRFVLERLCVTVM
As to conditions: protein: recombinant; tags: N-terminal GST; dsDNA, one strand shown. The gist of the method:
as §1

Another assay deals with T4, ETV2 (Homo sapiens, UniProt O00321 1-342).
T4 sequence: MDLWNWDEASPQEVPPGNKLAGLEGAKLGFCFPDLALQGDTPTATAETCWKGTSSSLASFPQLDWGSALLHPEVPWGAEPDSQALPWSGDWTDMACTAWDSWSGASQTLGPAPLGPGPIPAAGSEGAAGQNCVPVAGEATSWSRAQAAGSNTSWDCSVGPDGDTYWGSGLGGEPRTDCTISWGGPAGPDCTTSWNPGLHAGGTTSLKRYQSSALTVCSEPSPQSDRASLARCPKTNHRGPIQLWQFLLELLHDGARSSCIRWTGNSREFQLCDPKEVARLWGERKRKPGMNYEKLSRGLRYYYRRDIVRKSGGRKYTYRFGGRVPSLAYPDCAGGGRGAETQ
As to conditions: protein: recombinant; tags: N-terminal GST; dsDNA, one strand shown. The method, boiled down:
as §1

A further assay has as its target T5, ELF3 (Homo sapiens, UniProt P78545 1-371).
T5 sequence: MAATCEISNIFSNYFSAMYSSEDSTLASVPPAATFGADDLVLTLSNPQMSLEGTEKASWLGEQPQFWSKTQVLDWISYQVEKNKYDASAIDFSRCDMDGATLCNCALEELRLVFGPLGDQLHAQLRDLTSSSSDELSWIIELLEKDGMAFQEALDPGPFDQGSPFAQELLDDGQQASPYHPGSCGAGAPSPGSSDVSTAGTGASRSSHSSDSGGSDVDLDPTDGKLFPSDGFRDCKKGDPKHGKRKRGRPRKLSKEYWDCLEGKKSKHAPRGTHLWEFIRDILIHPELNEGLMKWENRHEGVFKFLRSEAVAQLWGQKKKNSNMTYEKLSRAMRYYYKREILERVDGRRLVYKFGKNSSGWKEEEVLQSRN
As to conditions: protein: recombinant; tags: N-terminal GST; dsDNA, one strand shown. The gist of the method: as §1

A further assay concerns the target ETV1 (Homo sapiens, UniProt P50549 1-477). As to conditions: protein: recombinant; tags: N-terminal GST; dsDNA, one strand shown. The gist of the method:
as §1

ELF4, sequence (Q99607 whole entry): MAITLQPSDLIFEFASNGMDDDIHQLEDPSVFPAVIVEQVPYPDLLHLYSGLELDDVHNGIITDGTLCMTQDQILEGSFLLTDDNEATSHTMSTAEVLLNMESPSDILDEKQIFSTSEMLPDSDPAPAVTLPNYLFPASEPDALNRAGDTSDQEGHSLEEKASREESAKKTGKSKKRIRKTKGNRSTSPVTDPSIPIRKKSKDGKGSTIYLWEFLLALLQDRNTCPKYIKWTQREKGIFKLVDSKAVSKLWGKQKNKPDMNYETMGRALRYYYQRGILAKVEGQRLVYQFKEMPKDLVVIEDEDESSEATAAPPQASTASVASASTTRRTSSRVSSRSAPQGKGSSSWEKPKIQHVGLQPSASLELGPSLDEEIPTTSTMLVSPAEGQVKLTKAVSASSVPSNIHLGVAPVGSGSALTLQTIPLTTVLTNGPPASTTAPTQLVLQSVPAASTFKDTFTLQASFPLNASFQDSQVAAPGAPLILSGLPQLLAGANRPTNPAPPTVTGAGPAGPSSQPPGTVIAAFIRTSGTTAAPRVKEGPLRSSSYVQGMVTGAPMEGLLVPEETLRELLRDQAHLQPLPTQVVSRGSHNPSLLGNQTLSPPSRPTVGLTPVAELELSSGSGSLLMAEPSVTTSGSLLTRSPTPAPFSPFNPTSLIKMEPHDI
HSF1, sequence (Q00613 whole entry): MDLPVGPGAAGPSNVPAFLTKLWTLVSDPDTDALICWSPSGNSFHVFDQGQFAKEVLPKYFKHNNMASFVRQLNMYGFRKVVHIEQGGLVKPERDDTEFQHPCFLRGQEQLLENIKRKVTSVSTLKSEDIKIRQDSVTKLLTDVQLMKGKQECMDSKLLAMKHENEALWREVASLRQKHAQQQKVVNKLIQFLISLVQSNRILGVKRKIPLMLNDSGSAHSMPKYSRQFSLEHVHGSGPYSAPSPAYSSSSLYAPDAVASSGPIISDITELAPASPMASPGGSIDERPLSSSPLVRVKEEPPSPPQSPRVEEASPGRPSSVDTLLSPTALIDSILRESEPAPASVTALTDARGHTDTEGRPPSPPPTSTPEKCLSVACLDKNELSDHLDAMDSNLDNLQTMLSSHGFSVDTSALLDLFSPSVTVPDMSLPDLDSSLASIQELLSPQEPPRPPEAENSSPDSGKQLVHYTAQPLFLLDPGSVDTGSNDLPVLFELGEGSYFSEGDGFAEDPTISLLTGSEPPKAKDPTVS
ETV1, sequence (P50549 whole entry): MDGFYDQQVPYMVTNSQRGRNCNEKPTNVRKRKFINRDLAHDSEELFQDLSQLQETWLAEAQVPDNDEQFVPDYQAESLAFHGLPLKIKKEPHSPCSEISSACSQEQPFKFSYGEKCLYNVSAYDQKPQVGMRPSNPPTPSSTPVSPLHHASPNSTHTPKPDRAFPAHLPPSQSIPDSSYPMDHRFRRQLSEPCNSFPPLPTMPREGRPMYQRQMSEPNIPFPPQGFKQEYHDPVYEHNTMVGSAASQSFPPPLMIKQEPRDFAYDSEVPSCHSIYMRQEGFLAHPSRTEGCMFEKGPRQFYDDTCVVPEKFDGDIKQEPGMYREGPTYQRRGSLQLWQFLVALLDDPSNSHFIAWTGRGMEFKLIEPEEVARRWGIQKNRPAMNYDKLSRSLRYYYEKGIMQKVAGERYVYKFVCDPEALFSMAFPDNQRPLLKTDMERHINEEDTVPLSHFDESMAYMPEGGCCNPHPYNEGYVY
ETV5, sequence (P41161 whole entry): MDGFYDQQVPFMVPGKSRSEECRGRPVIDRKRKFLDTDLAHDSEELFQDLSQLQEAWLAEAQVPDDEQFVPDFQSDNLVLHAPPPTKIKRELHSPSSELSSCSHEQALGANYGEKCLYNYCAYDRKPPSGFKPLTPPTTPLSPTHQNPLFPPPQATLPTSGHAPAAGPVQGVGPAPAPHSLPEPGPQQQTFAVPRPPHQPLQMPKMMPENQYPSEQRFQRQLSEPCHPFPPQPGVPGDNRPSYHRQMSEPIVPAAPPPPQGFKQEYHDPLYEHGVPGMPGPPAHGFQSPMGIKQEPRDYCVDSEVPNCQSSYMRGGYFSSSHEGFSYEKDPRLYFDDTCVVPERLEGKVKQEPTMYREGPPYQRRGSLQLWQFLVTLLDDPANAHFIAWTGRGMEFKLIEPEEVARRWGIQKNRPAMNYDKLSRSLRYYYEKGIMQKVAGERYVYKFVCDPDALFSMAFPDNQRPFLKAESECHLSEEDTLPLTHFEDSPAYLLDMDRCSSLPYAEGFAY

CCGGAA: the binding signal with FEV was 8.09 fold enrichment (6-mer frequency, TF over GST control); with ETV5, 6.13 fold enrichment (6-mer frequency, TF over GST control); with HSF1, 1.68 fold enrichment (6-mer frequency, TF over GST control); in the assay with SPIC, 4.87 fold enrichment (6-mer frequency, TF over GST control); in the assay with ELF4 it was 4.92 fold enrichment (6-mer frequency, TF over GST control); with ELK4 it was 3.97 fold enrichment (6-mer frequency, TF over GST control). Besides, the binding signal with ETV2 is 5.1 fold enrichment (6-mer frequency, TF over GST control); with ELF3, 5.42 fold enrichment (6-mer frequency, TF over GST control); with ETV1, 6.04 fold enrichment (6-mer frequency, TF over GST control).

As for GTAACT, the binding signal with FEV was 1.18 fold enrichment (6-mer frequency, TF over GST control); with ETV5, 1.21 fold enrichment (6-mer frequency, TF over GST control); in the assay with HSF1, 1.02 fold enrichment (6-mer frequency, TF over GST control); with SPIC, 1.37 fold enrichment (6-mer frequency, TF over GST control); with ELF4 it was 1.27 fold enrichment (6-mer frequency, TF over GST control); with ELK4, 1.26 fold enrichment (6-mer frequency, TF over GST control). Moreover, the binding signal was 1.2 fold enrichment (6-mer frequency, TF over GST control) with ETV2; 1.16 fold enrichment (6-mer frequency, TF over GST control) in the assay with ELF3; 1.16 fold enrichment (6-mer frequency, TF over GST control) in the assay with ETV1.

On to GCTATG, for which the binding signal with FEV is 1.15 fold enrichment (6-mer frequency, TF over GST control); in the assay with ETV5, 1.13 fold enrichment (6-mer frequency, TF over GST control); with HSF1, 1.07 fold enrichment (6-mer frequency, TF over GST control); in the assay with SPIC, 1.22 fold enrichment (6-mer frequency, TF over GST control); with ELF4 it was 1.08 fold enrichment (6-mer frequency, TF over GST control); in the assay with ELK4, 1.15 fold enrichment (6-mer frequency, TF over GST control). For the same sequence, the binding signal in the assay with ETV2 was 1.38 fold enrichment (6-mer frequency, TF over GST control); with ELF3, 1.18 fold enrichment (6-mer frequency, TF over GST control); in the assay with ETV1 it was 1.17 fold enrichment (6-mer frequency, TF over GST control).

As for GTTCAC, the binding signal with FEV was 1.3 fold enrichment (6-mer frequency, TF over GST control); in the assay with ETV5 it was 1.2 fold enrichment (6-mer frequency, TF over GST control); with HSF1, 1.06 fold enrichment (6-mer frequency, TF over GST control); with SPIC, 1.09 fold enrichment (6-mer frequency, TF over GST control); with ELF4 it was 1.25 fold enrichment (6-mer frequency, TF over GST control); with ELK4 it was 1.29 fold enrichment (6-mer frequency, TF over GST control). Also, the binding signal was 1.22 fold enrichment (6-mer frequency, TF over GST control) in the assay with ETV2; 1.12 fold enrichment (6-mer frequency, TF over GST control) in the assay with ELF3; 1.19 fold enrichment (6-mer frequency, TF over GST control) in the assay with ETV1.

GTACAT: the binding signal with FEV is 1.35 fold enrichment (6-mer frequency, TF over GST control); with ETV5 it was 1.37 fold enrichment (6-mer frequency, TF over GST control); in the assay with HSF1, 1.04 fold enrichment (6-mer frequency, TF over GST control); with SPIC, 1.36 fold enrichment (6-mer frequency, TF over GST control); with ELF4, 1.36 fold enrichment (6-mer frequency, TF over GST control); with ELK4 it was 1.23 fold enrichment (6-mer frequency, TF over GST control). The binding signal in the assay with ETV2 was 1.22 fold enrichment (6-mer frequency, TF over GST control); with ELF3, 1.28 fold enrichment (6-mer frequency, TF over GST control); with ETV1, 1.24 fold enrichment (6-mer frequency, TF over GST control).

As to CGCTAG, the binding signal with FEV is 1.06 fold enrichment (6-mer frequency, TF over GST control); with ETV5, 1.02 fold enrichment (6-mer frequency, TF over GST control); with HSF1, 1.29 fold enrichment (6-mer frequency, TF over GST control); in the assay with SPIC it was 1.03 fold enrichment (6-mer frequency, TF over GST control); in the assay with ELF4 it was 1.11 fold enrichment (6-mer frequency, TF over GST control); with ELK4, 1.09 fold enrichment (6-mer frequency, TF over GST control). The binding signal was 1.19 fold enrichment (6-mer frequency, TF over GST control) with ETV2; 1.01 fold enrichment (6-mer frequency, TF over GST control) in the assay with ELF3; 1.03 fold enrichment (6-mer frequency, TF over GST control) with ETV1.

Take TGGCAC: the binding signal with FEV is 1.31 fold enrichment (6-mer frequency, TF over GST control); in the assay with ETV5 it was 1.18 fold enrichment (6-mer frequency, TF over GST control); with HSF1 it was 1.03 fold enrichment (6-mer frequency, TF over GST control); with SPIC, 1.24 fold enrichment (6-mer frequency, TF over GST control); in the assay with ELF4, 1.25 fold enrichment (6-mer frequency, TF over GST control); in the assay with ELK4, 1.12 fold enrichment (6-mer frequency, TF over GST control). Moreover, the binding signal was 1.24 fold enrichment (6-mer frequency, TF over GST control) in the assay with ETV2; 1.18 fold enrichment (6-mer frequency, TF over GST control) in the assay with ELF3; 1.11 fold enrichment (6-mer frequency, TF over GST control) in the assay with ETV1.

Regarding TGACCA, the binding signal in the assay with FEV was 1.22 fold enrichment (6-mer frequency, TF over GST control); with ETV5, 1.23 fold enrichment (6-mer frequency, TF over GST control); in the assay with HSF1 it was 1.05 fold enrichment (6-mer frequency, TF over GST control); with SPIC it was 1.06 fold enrichment (6-mer frequency, TF over GST control); with ELF4, 1.29 fold enrichment (6-mer frequency, TF over GST control); in the assay with ELK4 it was 1.29 fold enrichment (6-mer frequency, TF over GST control). The binding signal was 1.17 fold enrichment (6-mer frequency, TF over GST control) with ETV2; 1.11 fold enrichment (6-mer frequency, TF over GST control) in the assay with ELF3; 1.21 fold enrichment (6-mer frequency, TF over GST control) in the assay with ETV1.
